Experimental findings from PubChem BioAssay (Tox21) are described below.

Calls of active or inactive are those of the source. Calls follow the shape of the dose curve; as a rule, active = well fitted curve in the direction sought with a large enough effect in the repeat runs; inconclusive = weak or mixed curves; inactive = flat fitted curve, though single readings scatter.

The assay can be described thus: qHTS assay to test for compound auto fluorescence at 590 nm (red) in HepG2 cells (AID 720674). The note with it: HepG2 autofluorescence, red 540/590 nm, 1 h; series mostly up to 91.3 µM. The text has this:
U.S. Tox21 Program National Center for Advancing Translational Sciences [NCATS] NIH Chemical Genomics Center [NCGC] U.S. Environmental Protection Agency [EPA] National Institutes of Environmental Health Sciences [NIEHS] National Toxicology Program [NTP] U.S. Food and Drug Administration [FDA] Tox21 Assay Overview: Compound auto fluorescence often interferes with screening of the compound library against various biological targets and signaling pathways. Some of these compounds may have fluorophoric properties. Such properties may interfere with the assay outputs resulting in false positives and/or negatives. To decrease such complications and ensure the compound activities are relevant in terms of biological response, the Tox21 10K compound library was screened for auto fluorescence. From the fluorophores used as reporter signals in our screening assays, the auto fluorescence equivalencies of compounds against three fluorophores have been evaluated: Triamterene, Fluorescein and Rose Bengal sodium for blue, green and red fluorescence, respectively. The fluorescence intensities were measured using Excitation/Emission wavelengths at 405/460nm, 485/535nm and 540/590nm for blue, green and red labels, respectively. This assay includes the red fluorescence data.
Tox21 Assay Protocol Summary: 2,000 HepG2 cells in 5 uL of culture medium (MEM containing 10% FBS) per well were dispensed into black wall/clear bottom 1536-well plates using a Multidrop Combi Dispenser (ThermoFisher Scientific, Waltham, MA). The assay plates were incubated overnight at 37 C to allow cell attachment to the well bottom, followed by the transfer of 23 nL compound or DMSO vehicle by a pintool work station (Kalypsys , San Diego, CA). After the assay plates were incubated for 1 hr at 37 C and 5% CO2, fluorescence intensities in the assay plates were measured by an Envision (PerkinElmer, Shelton, CT) plate reader using three labels for measuring blue, green and red fluorescence at […] 460, 535 and 590 nm respectively.
On the technique in general: In qHTS, concentration-response curves come from the screen itself.
Consider `COc1ccc(CCC(C)=O)cc1`, for which the compound was classed as inactive. Consider `COCCOC(=O)c1ccccc1C(=O)OCCOC`, for which the compound was called inactive. Regarding `CC(=O)OCCOC(C)=O`, the outcome was inactive. Take `C=C(C)C(=O)OCC(C)C`: the compound was classed as inactive.

With `CCCCCCCCCCCC(=O)OC`, the compound was classed as inactive. `CCCCCCCCCCN`: the result was inactive. For `C=CC(C)CCCC(C)(C)O` (stereo not given), the call was inactive. Turning to `CC(C)c1cccc(C(C)C)c1`, the compound was classed as inactive.

`CC(=O)OCc1ccco1`: the compound was called inactive.

Take `OCc1ccccc1`: the compound was classed as inactive. For the compound `CCOC(=O)c1ccc(N)cc1`, the result was inactive.

As to `O=C(O)c1cc2ccccc2cc1O`, the outcome was inactive. In the case of `CC(C)OC(=O)COc1ccc(Cl)cc1Cl`, the compound was called inactive. With `NCCNCCN`, the outcome was inactive. The entry for `CCCCCC(=O)O` is “inactive”; for `CC(C)CC(=O)CC(C)CC(C)C` (stereo not given) it is “inactive”.

Take `CCNc1ccccc1`: the compound was called inactive. As for `Clc1ccccn1`, the outcome was inactive.

As for `NC(=S)NNC(N)=S`, the compound was classed as inactive. Turning to `c1ccc(Oc2ccccc2)cc1`, the result was inactive. Take `Cc1ccc2ncccc2c1`: the result was inactive. The entry for `C=CCc1ccc(OC)c(OC)c1` is “inactive”. Next, `CCCOC(=O)c1ccccc1`: “inactive”; `CCCCOC(=O)c1ccc(N)cc1`: “inactive”; `O=C(O)CCCCCCCCC(=O)O`: “inactive”.

Consider `NCCN1CCNCC1`, for which the call was inactive. `CCOC(=O)n1ccn(C)c1=S`: the result was inactive. Next, `C[C@]12CCC(=O)C=C1CC[C@@H]1[C@@H]2[C@@H](O)C[C@@]2(C)[C@H]1CC[C@]2(O)C(=O)CO`: “inactive”; `CC(=O)Oc1ccc(C)cc1`: “inactive”. In the case of `CNC(=O)Oc1ccc2c(c1)[C@]1(C)CCN(C)[C@@H]1N2C`, the result was inactive.

In the case of `CCCCCCC=O`, the outcome was inactive. Next, `CCCCCCCO`: “inactive”; `CCCCCCCCCCCCCCCC(=O)OC(C)C`: “inactive”. The entry for `Cc1ccc([N+](=O)[O-])cc1S(=O)(=O)O` is “inactive”; for `CC(=O)OC1CC(C)OC(C)O1` (stereo not given) it is “inactive”; for `CC(C)=CCl` it is “inactive”. Regarding `CCO[Si](CCCN)(OCC)OCC`, the outcome was inactive.

`O=C(O)Cn1c(=O)n(Cc2ccc(Br)cc2F)c(=O)c2ccc(Cl)cc21`: the result was inactive.

As to `CN(C)c1ccc(Cc2ccc(N(C)C)cc2)cc1`, the compound was classed as inactive.

Regarding `CC(C)(C)c1cc(Cc2cc(C(C)(C)C)c(O)c(C(C)(C)C)c2)cc(C(C)(C)C)c1O`, the compound was called inactive.
